Our source for the Potency, max activation and outcome values is PubChem BioAssay (Tox21).

A number with no mark means an inactive call. Results filed as inconclusive are left out. Calls of active or inactive are those of the source. Calls come from the whole dose curve; as a rule, active = well fitted curve in the direction sought with a large enough effect in the repeat runs; inconclusive = weak or mixed curves; inactive = no such curve, though single readings can be large; an effect the other way counts as inactive or inconclusive.

A short description of experiment [1]: Human pregnane X receptor (PXR) small molecule agonists, qHTS cell viability counter screen (AID 1346977). Note: nearly all actives have a fitted effect of over 50% in size. Note: potency is the fitted concentration of half-maximal effect. In short, it runs like this: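 After a 5hr pre-incubation, PXR-Luc HepG2 cells received compounds plus positive control in DMSO and were kept 24hr at 37C. Cell viability was quantified by fluorescence from CellTiter-Fluor added for the final hour.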
(In qHTS, concentration-response curves come from the screen itself.)

Experiment [2] in a line: Caspase-3/7 induction in CHO-K1 cells by small molecules, qHTS cell viability counter screen (AID 1346979). Note: nearly all actives have a fitted effect of over 35% in size. Note: potency is the fitted concentration of half-maximal effect. In short, it runs like this:
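Multiplexed with Caspase-Glo 3/7 in CHO-K1 cells, this counter screen added CellTiter-Fluor after 16hr of compound exposure and recorded fluorescence 1hr later.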

The target in experiment [3] is Nuclear receptor subfamily 1 group I member 2 (Homo sapiens) (UniProt O75469). As to the kind of experiment: Human pregnane X receptor (PXR) small molecule agonists, qHTS assay (AID 1346982). Note: nearly all actives have a fitted effect of over 35% in size. Note: potency is the fitted concentration of half-maximal effect. In short, it runs like this: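 PXR-Luc HepG2 reporter cells (CYP3A4-driven luciferase) in 5% charcoal-stripped FBS medium, plated 5 h before compound addition, then treated 24 h at 37C. Luciferase read by ONE-Glo luminescence after 30 min at room temperature.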

In experiment [4] the target is Nuclear receptor subfamily 1 group I member 2 (Rattus norvegicus) (UniProt Q9R1A7). Briefly: Rat pregnane X receptor (rPXR) activation by small molecules, qHTS assay (AID 1346983). Note: nearly all actives have a fitted effect of over 20% in size. As to conditions: rPXR luciferase reporter cells, One-Glo luminescence, 24 h; max activation: stronger effect = higher value. In short, it runs like this: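 Cell-based rPXR activation assay: rPXR cells, 2,000 per well, rested 5hr at 37 C, then exposed to compounds in DMSO for 24 hr at 37 C. Luciferase activity read by One-Glo luminescence after 30 min at room temperature.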

For experiment [5], the target named is Nuclear receptor subfamily 1 group I member 2 (Homo sapiens) (UniProt O75469). Briefly: CYP3A4 induction through human pregnane X receptor (PXR) by small molecules, qHTS assay (AID 1346984). Note: nearly all actives have a fitted effect of over 40% in size. In short, it runs like this:
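DPX-2 HepG2 cells carrying a PXR response element and CYP3A4-promoter luciferase construct, treated with compounds 24 hr at 37C. Then P450-Glo CYP3A4 Luciferin-IPA substrate (3uM final) for 3 hr at 37C, One-Glo added, luminescence read.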

Experiment [6] shares this target. As to the kind of experiment: Human pregnane X receptor (PXR) activation by small molecules, qHTS assay (AID 1346985). Note: nearly all actives have a fitted effect of over 40% in size. In short, it runs like this:
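DPX-2 cells (HepG2 co-transfected with a PXR response element and a CYP3A4-promoter luciferase construct) were seeded at 2,000 per well, rested 5 hr at 37C, then exposed to DMSO-dissolved compounds for 24 hr. Activation was read as luciferase luminescence.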

In experiment [7] the target is Cytochrome P450 2D6 (Homo sapiens) (UniProt P10635). As to the kind of experiment: Cytochrome P450 Family 2 Subfamily D Member 6 (CYP2D6) small molecule antagonists: luciferase reporter qHTS assay (AID 1671196). Note: nearly all actives have a fitted effect of over 50% in size. Note: potency is the fitted concentration of half-maximal effect. In short, it runs like this: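 Cell-free P450-Glo system: CYP2D6 with proluciferin substrate was pre-incubated with compound for 10 min, then reacted with NADPH regeneration for 1 h at room temperature. Luciferin product was detected after 20 min, and data were reported as relative luminescence units.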
On the technique in general: Reporter assays use an easily measured gene product as a stand-in for the process of interest.

Experiment [8] concerns the target Cytochrome P450 2C19 (Homo sapiens) (UniProt P33261). As to the kind of experiment: Cytochrome P450 Family 2 Subfamily C Member 19 (CYP2C19) small molecule antagonists: luciferase reporter qHTS assay (AID 1671197). Note: nearly all actives have a fitted effect of over 65% in size. Note: potency is the fitted concentration of half-maximal effect. In short, it runs like this:
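Luminescent readout of CYP2C19 activity: luciferin product detected 20 min after adding detection reagent. Before that, compound and enzyme-substrate mix preincubated 10 min at room temperature; NADPH-regenerating system started a 1 h, 37C reaction. Ketoconazole as positive control.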

Experiment [9] deals with Cytochrome P450 1A2 (Homo sapiens) (UniProt P05177). Briefly: Cytochrome P450 Family 1 Subfamily A Member 2 (CYP1A2) small molecule antagonists: luciferase reporter qHTS assay (AID 1671199). Note: nearly all actives have a fitted effect of over 50% in size. Note: potency is the fitted concentration of half-maximal effect. In short, it runs like this:
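P450-Glo CYP1A2 enzyme–proluciferin substrate mix with compound 10 min at room temperature, then NADPH regeneration 1 h at room temperature. Luciferin detection reagent added, luminescence read after 20 min; furafylline positive control.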

In experiment [10] the target is Voltage-gated inwardly rectifying potassium channel KCNH2 (Homo sapiens) (UniProt Q12809). Briefly: Human Ether-a-go-go-Related Gene (hERG) channel small molecule antagonists: fluorescence cell-based qHTS assay (AID 1671200). Note: nearly all actives have a fitted effect of over 50% in size. Note: potency is the fitted concentration of half-maximal effect. In short, it runs like this: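 Cell line hERG-U2OS; dye FluxOR II, 1 h RT dark; Tl+ stimulus; ex 480/em 540 nm, read each second for 2 min.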

Experiment [11] addresses Cytochrome P450 3A4 (Homo sapiens) (UniProt P08684). Briefly: Cytochrome P450 Family 3 Subfamily A Member 4 (CYP3A4) small molecule antagonists: luciferase reporter qHTS assay (AID 1671201). Note: nearly all actives have a fitted effect of over 50% in size. Note: potency is the fitted concentration of half-maximal effect. In short, it runs like this: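 Room-temperature assay throughout: 10 min compound–enzyme/substrate preincubation, 1 h reaction after NADPH regeneration solution, 20 min detection. Luciferin formed from proluciferin substrate is quantified by luminescence.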

The nature of experiment [12]: Caspase-3/7 induction in CHO-K1 cells by small molecules, qHTS assay (AID 1346980). Note: nearly all actives have a fitted effect of over 15% in size. In short, it runs like this:
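Wild-type CHO-K1 cells exposed to compounds for 17hr at 37 C, 5% CO2. Caspase-3/7 activity then measured by Caspase-Glo 3/7 luminescence after 30min at room temperature.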

Experiment [13] can be described thus: Caspase-3/7 induction in HepG2 cells by small molecules, qHTS cell viability counter screen (AID 1346981). Note: series mostly up to about 92 µM; nearly all actives have a fitted effect of over 30% in size. In short, it runs like this: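 Wild-type HepG2 cells, 2,000/well, settled 5 hr at 37 C, 5% CO2 before compound addition. Viability read by CellTiter-Fluor fluorescence, reagent added after 16 hr compound exposure, then 1 hr at 37C, in the same wells as the caspase read.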

Experiment [14] addresses Cytochrome P450 2C9 (Homo sapiens) (UniProt P11712). Briefly: Cytochrome P450 Family 2 Subfamily C Member 9 (CYP2C9) small molecule antagonists: luciferase reporter qHTS assay (AID 1671198). Note: nearly all actives have a fitted effect of over 50% in size. Note: potency is the fitted concentration of half-maximal effect. In short, it runs like this:
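P450-Glo proluciferin substrate with CYP2C9 enzyme; 10 min RT preincubation, then NADPH regeneration 1 h at 37C; luciferin detection reagent 20 min RT, luminescence in relative luminescence units.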

Experiment [15] is described as follows: Caspase-3/7 induction in HepG2 cells by small molecules, qHTS assay (AID 1346978). Note: nearly all actives have a fitted effect of over 15% in size. In short, it runs like this:
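Wild-type HepG2 cells, 2,000/well, settled 5 hr at 37 C and 5% CO2, then compound-treated for 17 hr; caspase-3/7 activity read by luminescent Caspase-Glo 3/7 after 30 min at room temperature.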
% is set by controls: 0 for no effect and ±100 for the full control effect.

Sequence of Cytochrome P450 2C19 (Homo sapiens) (P33261 whole entry, looked up): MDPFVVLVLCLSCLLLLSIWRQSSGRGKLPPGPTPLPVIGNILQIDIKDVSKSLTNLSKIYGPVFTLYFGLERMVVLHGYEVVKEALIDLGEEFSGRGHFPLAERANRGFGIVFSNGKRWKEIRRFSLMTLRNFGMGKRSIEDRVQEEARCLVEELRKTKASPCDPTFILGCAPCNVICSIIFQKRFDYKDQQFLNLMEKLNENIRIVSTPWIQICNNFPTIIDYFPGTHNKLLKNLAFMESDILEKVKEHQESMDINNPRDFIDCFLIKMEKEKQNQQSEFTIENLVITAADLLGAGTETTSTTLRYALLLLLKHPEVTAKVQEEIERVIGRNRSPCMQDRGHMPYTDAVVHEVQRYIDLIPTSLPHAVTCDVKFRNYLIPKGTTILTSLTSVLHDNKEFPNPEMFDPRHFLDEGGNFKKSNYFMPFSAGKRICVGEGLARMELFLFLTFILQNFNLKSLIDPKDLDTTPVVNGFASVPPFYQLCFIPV
Sequence of Voltage-gated inwardly rectifying potassium channel KCNH2 (Homo sapiens) (Q12809 whole entry, looked up): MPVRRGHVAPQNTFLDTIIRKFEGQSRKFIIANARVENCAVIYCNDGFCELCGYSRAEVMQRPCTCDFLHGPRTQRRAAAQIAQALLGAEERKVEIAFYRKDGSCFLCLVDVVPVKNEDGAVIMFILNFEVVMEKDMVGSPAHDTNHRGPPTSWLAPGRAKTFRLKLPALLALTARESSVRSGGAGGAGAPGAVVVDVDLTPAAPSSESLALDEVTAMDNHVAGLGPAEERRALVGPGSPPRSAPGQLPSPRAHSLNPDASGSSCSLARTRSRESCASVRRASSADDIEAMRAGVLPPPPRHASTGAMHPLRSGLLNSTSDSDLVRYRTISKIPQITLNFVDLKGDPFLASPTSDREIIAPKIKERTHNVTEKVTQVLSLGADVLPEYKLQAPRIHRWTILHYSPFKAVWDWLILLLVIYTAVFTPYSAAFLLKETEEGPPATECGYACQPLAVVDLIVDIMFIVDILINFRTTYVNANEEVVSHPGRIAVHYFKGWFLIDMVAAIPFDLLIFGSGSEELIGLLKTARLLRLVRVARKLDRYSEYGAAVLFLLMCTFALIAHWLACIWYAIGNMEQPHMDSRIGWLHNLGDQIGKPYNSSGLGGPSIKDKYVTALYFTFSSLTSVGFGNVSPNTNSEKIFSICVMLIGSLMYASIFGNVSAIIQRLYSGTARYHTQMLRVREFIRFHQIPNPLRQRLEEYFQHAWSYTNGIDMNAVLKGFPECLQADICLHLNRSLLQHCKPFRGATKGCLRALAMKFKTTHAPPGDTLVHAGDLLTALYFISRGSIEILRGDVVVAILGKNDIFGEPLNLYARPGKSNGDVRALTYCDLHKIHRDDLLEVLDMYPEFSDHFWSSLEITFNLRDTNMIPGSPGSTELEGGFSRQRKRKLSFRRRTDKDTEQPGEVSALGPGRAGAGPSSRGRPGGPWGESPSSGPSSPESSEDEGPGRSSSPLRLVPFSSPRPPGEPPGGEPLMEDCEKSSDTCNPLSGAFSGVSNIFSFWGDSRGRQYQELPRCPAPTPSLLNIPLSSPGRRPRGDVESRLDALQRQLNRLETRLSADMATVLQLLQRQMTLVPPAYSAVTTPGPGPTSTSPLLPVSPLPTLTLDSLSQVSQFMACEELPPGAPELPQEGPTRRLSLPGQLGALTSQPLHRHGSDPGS
Sequence of Nuclear receptor subfamily 1 group I member 2 (Homo sapiens) (O75469 whole entry, looked up): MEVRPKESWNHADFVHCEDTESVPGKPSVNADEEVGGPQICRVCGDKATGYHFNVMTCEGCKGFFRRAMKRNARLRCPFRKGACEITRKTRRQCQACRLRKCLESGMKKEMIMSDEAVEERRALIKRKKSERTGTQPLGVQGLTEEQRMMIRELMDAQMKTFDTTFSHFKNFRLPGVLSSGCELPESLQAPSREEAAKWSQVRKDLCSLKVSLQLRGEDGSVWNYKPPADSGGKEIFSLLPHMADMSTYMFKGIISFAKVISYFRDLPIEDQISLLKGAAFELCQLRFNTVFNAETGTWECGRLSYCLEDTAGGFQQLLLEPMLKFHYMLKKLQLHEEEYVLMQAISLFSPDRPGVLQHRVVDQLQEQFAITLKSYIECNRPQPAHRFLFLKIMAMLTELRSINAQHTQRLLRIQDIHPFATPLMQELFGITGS
Sequence of Cytochrome P450 3A4 (Homo sapiens) (P08684 whole entry, looked up): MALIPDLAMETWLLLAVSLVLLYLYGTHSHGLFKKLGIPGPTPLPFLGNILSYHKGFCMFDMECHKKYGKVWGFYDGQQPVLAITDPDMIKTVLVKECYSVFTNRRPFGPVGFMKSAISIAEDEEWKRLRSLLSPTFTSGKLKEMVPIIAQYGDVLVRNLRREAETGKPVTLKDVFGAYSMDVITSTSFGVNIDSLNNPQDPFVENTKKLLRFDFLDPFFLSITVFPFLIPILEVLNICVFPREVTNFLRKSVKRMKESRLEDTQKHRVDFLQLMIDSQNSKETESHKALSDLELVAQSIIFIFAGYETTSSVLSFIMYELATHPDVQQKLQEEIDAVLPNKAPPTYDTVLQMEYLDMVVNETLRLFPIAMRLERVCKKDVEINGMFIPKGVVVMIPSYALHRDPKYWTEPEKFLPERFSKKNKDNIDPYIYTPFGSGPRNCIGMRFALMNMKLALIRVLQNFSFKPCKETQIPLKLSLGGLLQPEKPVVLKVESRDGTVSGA
Sequence of Cytochrome P450 2C9 (Homo sapiens) (P11712 whole entry, looked up): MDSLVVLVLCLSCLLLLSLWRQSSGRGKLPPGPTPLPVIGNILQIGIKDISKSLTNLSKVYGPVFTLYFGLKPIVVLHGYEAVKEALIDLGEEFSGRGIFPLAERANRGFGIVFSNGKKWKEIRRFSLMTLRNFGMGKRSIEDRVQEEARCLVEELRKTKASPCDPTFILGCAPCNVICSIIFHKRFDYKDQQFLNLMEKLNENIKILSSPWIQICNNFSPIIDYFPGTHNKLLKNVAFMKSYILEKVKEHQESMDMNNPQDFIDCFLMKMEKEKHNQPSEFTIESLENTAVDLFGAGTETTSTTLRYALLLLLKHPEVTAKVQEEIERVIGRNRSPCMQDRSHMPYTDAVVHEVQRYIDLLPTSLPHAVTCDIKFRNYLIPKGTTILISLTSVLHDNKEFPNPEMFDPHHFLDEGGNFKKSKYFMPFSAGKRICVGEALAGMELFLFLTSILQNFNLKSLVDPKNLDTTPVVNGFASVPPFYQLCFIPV
Sequence of Cytochrome P450 1A2 (Homo sapiens) (P05177 whole entry, looked up): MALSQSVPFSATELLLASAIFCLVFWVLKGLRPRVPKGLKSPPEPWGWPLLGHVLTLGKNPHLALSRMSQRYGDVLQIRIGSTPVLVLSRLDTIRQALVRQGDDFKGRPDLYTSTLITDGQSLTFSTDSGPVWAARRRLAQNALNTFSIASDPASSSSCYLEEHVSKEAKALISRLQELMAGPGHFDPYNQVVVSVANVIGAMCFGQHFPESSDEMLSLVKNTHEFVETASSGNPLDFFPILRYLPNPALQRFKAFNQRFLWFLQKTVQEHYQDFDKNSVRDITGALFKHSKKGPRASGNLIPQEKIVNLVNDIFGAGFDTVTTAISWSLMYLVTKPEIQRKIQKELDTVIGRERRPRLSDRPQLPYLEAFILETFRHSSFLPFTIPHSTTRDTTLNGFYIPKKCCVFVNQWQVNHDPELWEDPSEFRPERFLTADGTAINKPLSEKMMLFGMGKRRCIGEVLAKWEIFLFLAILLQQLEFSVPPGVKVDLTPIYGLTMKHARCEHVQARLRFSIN
Sequence of Cytochrome P450 2D6 (Homo sapiens) (P10635 whole entry, looked up): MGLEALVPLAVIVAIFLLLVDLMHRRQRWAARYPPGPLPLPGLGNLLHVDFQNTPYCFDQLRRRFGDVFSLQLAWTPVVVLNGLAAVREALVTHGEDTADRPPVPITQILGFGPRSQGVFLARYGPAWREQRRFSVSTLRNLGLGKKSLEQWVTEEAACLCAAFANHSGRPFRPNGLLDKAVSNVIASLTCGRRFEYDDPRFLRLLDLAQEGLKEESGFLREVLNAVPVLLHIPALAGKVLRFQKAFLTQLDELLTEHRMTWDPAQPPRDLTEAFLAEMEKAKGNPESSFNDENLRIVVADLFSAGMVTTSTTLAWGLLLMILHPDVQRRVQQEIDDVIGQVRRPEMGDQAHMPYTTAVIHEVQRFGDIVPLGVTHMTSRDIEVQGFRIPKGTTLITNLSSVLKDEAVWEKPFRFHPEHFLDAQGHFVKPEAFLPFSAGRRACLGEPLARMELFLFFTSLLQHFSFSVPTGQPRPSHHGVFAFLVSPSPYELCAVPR
Sequence of Nuclear receptor subfamily 1 group I member 2 (Rattus norvegicus) (Q9R1A7 whole entry, looked up): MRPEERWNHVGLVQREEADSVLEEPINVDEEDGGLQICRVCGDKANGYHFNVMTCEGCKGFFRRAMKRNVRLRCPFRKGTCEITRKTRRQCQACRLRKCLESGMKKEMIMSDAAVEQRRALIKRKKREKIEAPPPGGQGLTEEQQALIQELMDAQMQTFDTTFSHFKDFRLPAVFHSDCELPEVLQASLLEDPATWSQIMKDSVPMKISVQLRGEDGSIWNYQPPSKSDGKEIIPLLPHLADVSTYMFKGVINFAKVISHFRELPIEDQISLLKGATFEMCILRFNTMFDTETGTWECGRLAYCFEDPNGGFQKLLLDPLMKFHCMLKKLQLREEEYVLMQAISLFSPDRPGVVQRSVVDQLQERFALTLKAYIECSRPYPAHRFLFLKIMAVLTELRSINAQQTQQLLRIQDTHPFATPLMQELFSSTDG

With `O=C(CCCCCCC(=O)Nc1ccccc1)NO`, the Potency is 8.41 µM (active) in experiment [1]; 13.3 µM (active) in [2]; 7.5 µM (active) in experiment [3]; 5.49 µM (active) in experiment [7]; 7.76 µM (active) in experiment [8]; 12.9 µM (active) in experiment [9]. Moreover, the max activation in experiment [4] is -13.8%. The Potency result in experiment [5], in experiment [6], in [10] and in experiment [11] was “inactive” in each case.

As for `Cc1ccc(S(=O)(=O)NC2CCCCC2)cc1`, the Potency result in [1], in experiment [13] and in [10] was “inactive” throughout. Besides, in [12], the outcome was inactive. Also, the Potency in [3] is 27.1 µM (active); in experiment [8], 6.28 µM (active); in experiment [14], 22.3 µM (active); in experiment [11], 17.7 µM (active).

With `Cc1ccc(/C=N/n2c(-c3ccccc3)csc2=S)cc1`, the Potency entry in experiment [1], in experiment [13] and in experiment [7] was “inactive” each time. Moreover, the compound was classed as inactive in experiment [12]. For the same compound, the Potency is 23.7 µM (active) in experiment [3], 8.71 µM (active) in experiment [8], 6.92 µM (active) in experiment [14] and 7.76 µM (active) in experiment [9].

As for `Fc1c(F)c(F)c(Br)c(F)c1F`, the Potency result in experiment [2], in experiment [13], in [3], in experiment [7], in [8] and in experiment [14] was “inactive” in each case. In addition, the Potency result in [10] and in experiment [11] was “inactive” each time. In experiment [12], the outcome was inactive.

Turning to `N#C/C(=C1/SC[C@@H](c2ccc(Cl)cc2Cl)S1)n1ccnc1`, the Potency entry in [15], in experiment [13] and in [3] was “inactive” each time. The call in [12] was inactive. The Potency in experiment [8] is 0.389 µM (active); in [14], 0.389 µM (active); in experiment [9], 0.288 µM (active); in [10], 3.01 µM (active).

On to `CC1C2CC(CC2C2CCCC(O)C2)C1(C)C` (stereo not given), for which the Potency in experiment [2] is 68.6 µM (active); in experiment [8] it was 35.6 µM (active); in experiment [14] it was 35.6 µM (active); in [10], 24.5 µM (active). For the same compound, the Potency entry in experiment [13] and in experiment [3] was “inactive” in each case.

In the case of `O=c1[nH]c2ccc(S(=O)CCN3CCC(Cc4ccc(F)cc4)CC3)cc2o1` (stereo not given), the Potency result in [15], in [3], in [14] and in experiment [9] was “inactive” throughout. Further, the Potency in experiment [2] was 54.5 µM (active); in experiment [7], 35.6 µM (active); in experiment [8], 56.4 µM (active); in experiment [10], 4.36 µM (active). In addition, in experiment [12], the call was inactive.

For the compound `CCCOc1ccc(S(=O)(=O)N2CCN(CC)CC2)cc1-c1nc2c(CC)n(Cc3ccccn3)nc2c(=O)[nH]1`, the Potency result in experiment [15], in experiment [2], in experiment [7] and in experiment [9] was “inactive” in each case. In addition, the outcome in experiment [12] was inactive. Besides, the Potency in experiment [3] is 10.9 µM (active); in [8] it was 71 µM (active); in experiment [14] it was 3.17 µM (active); in experiment [10], 21.9 µM (active); in experiment [11], 0.399 µM (active).

Turning to `CCC(=O)Oc1ccc(/C(CC)=C(\CC)c2ccc(OC(=O)CC)cc2)cc1`, the Potency entry in experiment [15], in [13], in experiment [7], in experiment [8], in [14] and in [9] was “inactive” throughout. The Potency result in experiment [10] and in experiment [11] was “inactive” throughout. In experiment [2], the Potency was 61.1 µM (active). Moreover, the result in experiment [12] was inactive.

With `Cc1c(C(=O)NN2CCCCC2)nn(-c2ccc(Cl)cc2Cl)c1-c1ccc(Cl)cc1`, the Potency entry in experiment [15], in experiment [5], in [6], in experiment [7], in [8] and in experiment [9] was “inactive” throughout. For the same compound, the Potency entry in [11] is “inactive”. Besides, the Potency was 26.6 µM (active) in experiment [2] and 2.13 µM (active) in experiment [10]. Besides, the outcome in experiment [12] was inactive. Besides, in experiment [4], the max activation was -8.23%.
